Among all 13,000 compounds or so, about 3,200 (25%) showed an effect of 50% or more. Some of the results follow.
These compounds were tested on P. falciparum stage V gametocytes. Conditions: 48 h, 5 µM; inhibitor.
Parameters: BacTiter-Glo ATP luminescence viability of purified stage V gametocytes in 384-well plates, per cent inhibition versus DMSO

| Structure (SMILES) | % Inhibition [%] |
| --- | --- |
| Nc1c2ccccc2nc2cc(Cl)ccc12 [TCMDC-141999] | 16.16 |
| OC1CCCN(Cc2ccc(-c3cccc(-c4nc5ccc(F)cc5[nH]4)c3)cc2)C1 (centres unmarked) [TCMDC-133815] | -14.67 |
| CN(c1ccc2c(c1)nc(Nc1cc(C(C)(C)C)on1)n2C)c1ccnc(Nc2ccc(CS(C)(=O)=O)cc2)n1 [TCMDC-141892] | -9.766 |
| CN(C)CC1CCCN1Cc1ccccc1-c1cnn(C)c(=O)c1Oc1ccccc1F (stereo not drawn) [TCMDC-135099] | 9.933 |
| CS(=O)(=O)c1ccc(CNCc2cccc(-c3cccc(-c4nc5ccc(F)cc5[nH]4)c3)c2)cc1 [TCMDC-132907] | -11.65 |
| Cc1noc(C)c1-c1cccc(CNCc2ccc(-c3ccc(-c4nc5cc(C(F)(F)F)ccc5[nH]4)s3)cc2)c1.O=C(O)C(F)(F)F [TCMDC-133062] | 33.98 |
| Cc1ccc(NC(=O)NC2CCN(c3ccnc4cc(Cl)ccc34)CC2)cc1 [TCMDC-133571] | -34.41 |
| CCCCCOc1ccc(NC2=CC(=O)C(=O)c3ccccc32)cc1 [TCMDC-125724] | -1.294 |
| c1ccc(CCNc2ccnc(Nc3ccc4cn[nH]c4c3)n2)cc1 [TCMDC-136880] | 16.88 |
| O=C(CSc1ccc(Cl)cc1)NC1CCC(CN2CCC(c3c[nH]c4ccccc34)CC2)CC1 (stereo not drawn) [TCMDC-139953] | -2.163 |
| O=C(/C=C/c1ccccc1Cl)NC1CCC(CN2C3CCC2CC(c2c[nH]c4ccccc24)C3)CC1 (stereo not drawn) [TCMDC-139931] | 92.87 |
| CCCCCCN(C(=O)OCc1ccccc1)C1CCN(C(=O)OC(C)(C)C)CC1C(=O)OCC (stereo not drawn) [TCMDC-140339] | 26.28 |
| COc1ccnc(NCCCNCc2cn(S(=O)(=O)c3ccccc3)c3ccccc23)c1 [TCMDC-140380] | 99.09 |
| Cc1nnc2c(NC(=O)NC(C)C)cc3cc(-c4ccc(CN5CCCCC5)cc4)ccc3n12 [TCMDC-136738] | 50.46 |
| O=[N+]([O-])c1cccc(NC(=S)N2CCCN(Cc3ccc(Cl)cc3Cl)CC2)c1 [TCMDC-141017] | 68.72 |
| Cc1ccc(NC(=O)NC2CCN(CCCCCNC(=O)/C=C/c3ccc(Cl)c(Cl)c3)CC2)cc1 [TCMDC-135703] | -0.844 |
| Cc1[nH]c2ccc(NS(C)(=O)=O)cc2c1C1CCN(CC2CCN(C(=O)/C=C/c3ccc(Cl)c(Cl)c3)CC2)CC1 [TCMDC-140125] | -39.53 |
| O=S(=O)(NCCN1CCCC1)c1ccc(-c2cccc(CNCCc3cccs3)c2)cc1 [TCMDC-132374] | 64.21 |
| CC(C)N1CCC(N(Cc2ccc(-c3ccc(C(F)(F)F)cc3)cc2)C(=O)Cn2c(CCc3cccc(F)c3F)nc(=O)c3cccnc32)CC1 [TCMDC-136049] | 118.8 |
| CCN(CC)CCCCNc1cc(-c2[nH]c(-c3c(Cl)cccc3Cl)nc2-c2ccc3cc(OC)ccc3c2)ccn1 [TCMDC-141249] | 85.02 |
| CCCc1cc([C@@H](O)[C@@H]2C[C@@H]3CCN2C[C@@H]3CC)c2ccccc2n1 [TCMDC-131428] | -9.828 |
| CCc1c[nH]c2c(N3CCCC3=O)cc(C(=O)N[C@@H](Cc3ccccc3)[C@H](O)CNC(C)(C)c3cccc(C(F)(F)F)c3)cc12 [TCMDC-134402] | 2.989 |

| Structure (SMILES) | % Inhibition [%] |
| --- | --- |
| C1=C(c2c[nH]c3ccccc23)CCN(Cc2ccccc2)C1 [TCMDC-123457] | -71.35 |
| COc1c(C2CCN(CCCCNC(=O)c3ccc(-c4ccc(Cl)cc4)c(OCC(N)=O)c3)CC2)ccc2c1CCCC2 [TCMDC-134373] | 13.03 |
| CCN(CC)c1ccc(C(c2ccc(N(CC)CC)cc2)c2ccc([N+](=O)[O-])cc2)cc1 [TCMDC-131286] | -67.18 |
| COc1ccc([N+](=O)[O-])cc1N(Cc1ccccc1-c1ccccc1)S(=O)(=O)c1ccc(C(F)(F)F)cc1 [TCMDC-141595] | -1.284 |
| COc1ccc(Cc2c(Cl)nc3nc(N)nc(N)c3c2C)cc1 [TCMDC-138055] | 17.08 |
| O=C(/C=C/c1ccc(Cl)c(Cl)c1)NCCCCCCN1CCCN(C(=O)Nc2ccc(F)c(Cl)c2)CC1 [TCMDC-135940] | 14.82 |
| Cc1nn(-c2cccc(C(F)(F)F)c2)c2sc(C(=O)NC3CCN(C(C)C)CC3)cc12 [TCMDC-125005] | 65.55 |
| CC(C)Oc1ccccc1-c1csc(C(=O)NCC2CCN(Cc3ccc(C(C)(C)C)cc3)C2)c1 (centres unmarked) [TCMDC-134512] | 5.537 |
| O=C(NCCCCN1CCC(c2ccc3ccccc3c2)CC1)c1ccc(NC(=O)c2ccc(Cl)cc2)cc1 [TCMDC-138378] | -9.216 |
| COc1ccc(Cl)cc1S(=O)(=O)Nc1cccc(CCN2CCC(N3CCCCC3)CC2)c1 [TCMDC-134076] | 49.77 |
| Cc1nc(-c2ccc(-c3ccc(NC(=O)c4coc5ccc(N6CC(C)N(C)C(C)C6)cc45)cc3)c(C)c2)no1 (stereo not drawn) [TCMDC-141233] | 92.65 |
| COc1ccccc1CCNC(=O)c1cnc(N2CCN(c3ccncc3)CC2)c(Cl)c1 [TCMDC-134595] | 89.83 |
| N#Cc1cccc(C(=O)Nc2cccc(-c3ccc(CN4CCCC4)cc3)c2)c1 [TCMDC-132650] | 24.3 |
| O=C(Nc1ccc(OC2CCN(Cc3ccc(F)cc3)C2)c(Cl)c1)c1ccc(F)cc1 (centres unmarked) [TCMDC-133763] | 12.34 |
| Cc1cc(N[C@@H](Cc2ccccc2)C(=O)Nc2ccccc2)nc(NCCN2CCCC2)n1 [TCMDC-134925] | 33.54 |
| CC(=O)Nc1ccc(S(=O)(=O)Nc2ccc(Nc3nc(C)cc(N(C)C)n3)cc2)cc1 [TCMDC-124951] | -47.31 |
| c1ccc2[nH]c(-c3ccc(-c4ccc(CN5CCC(N6CCCCC6)CC5)cc4)s3)nc2c1 [TCMDC-136787] | 26.44 |
| O=C(Nc1ccccc1)c1cnc[nH]1 [TCMDC-123941] | -10.44 |
| O=C(/C=N/O)Nc1ccccc1[N+](=O)[O-] [TCMDC-123981] | -3.715 |
| COc1ccc2ncc(F)c(CCN3CC[C@H](NCc4cc(C#N)c5c(c4)OCCO5)[C@H](O)C3)c2c1 [TCMDC-136207] | -10.98 |
| COc1ccc2nccc([C@@H](O)CN3CCC(NC(=O)[C@@H]4Cc5ccccc5CN4C(=O)OC(C)(C)C)CC3)c2c1 [TCMDC-141035] | 29.65 |
| Cc1[nH]c(C)c([N+](=O)[O-])c(=O)c1-c1ccc(Oc2ccc(OC(F)(F)F)cc2)cc1 [TCMDC-135555] | -1.899 |
